Experimental findings from PubChem BioAssay (EPA / NIEHS) are described below.

Read-out in experiment [1]: Thrombomodulin, THBD (gene 7056)
Briefly: BSK_CASM3C_Thrombomodulin: BioMAP Diversity Plus: CASM3C Assay for Thrombomodulin Biomarker Activity (AID 2283051).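 Also: thrombomodulin protein level measured by ELISA 24 h after dosing.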 The following applies: primary human coronary artery smooth muscle cells; actives raise or lower the signal.

Read-out in experiment [2]: Tissue Factor, F3 (gene 2152)
Briefly: BSK_CASM3C_TissueFactor: BioMAP Diversity Plus: CASM3C Assay for Tissue Factor Biomarker Activity (AID 2283052).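 Also: cell surface tissue factor protein level read by ELISA.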 The conditions noted are these: primary human coronary artery smooth muscle cells; actives raise or lower the signal.

Read-out in experiment [3]: Interferon-gamma inducible Protein 10 (IP10), CXCL10 (gene 3627)
Briefly: BSK_hDFCGF_IP10: BioMAP Diversity Plus: hDFCGF Assay for Interferon-gamma inducible Protein 10 (IP10) Biomarker Activity (AID 2283053). The conditions noted are these: primary human foreskin fibroblasts; actives raise or lower the signal. The procedure, abridged:
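Chemical-treated human skin fibroblasts (primary) were sampled at 24 h for IP-10 by ELISA. Both increases and decreases relative to DMSO were scored.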

Read-out in experiment [4]: Urokinase-type plasminogen activator receptor (uPAR), PLAUR (gene 5329)
Briefly: BSK_CASM3C_uPAR: BioMAP Diversity Plus: CASM3C Assay for Urokinase-type plasminogen activator receptor (uPAR) Biomarker Activity (AID 2283054).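 Also: cell-surface uPAR protein level quantified by ELISA.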 The conditions noted are these: primary human coronary artery smooth muscle cells; actives raise or lower the signal.

Read-out in experiment [5]: Vascular cell adhesion molecule 1 (VCAM1), VCAM1 (gene 7412)
Briefly: BSK_CASM3C_VCAM1: BioMAP Diversity Plus: CASM3C Assay for Vascular cell adhesion molecule 1 (VCAM1) Biomarker Activity (AID 2283055).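 Also: VCAM-1 protein level quantified by ELISA on the cells.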 The conditions noted are these: primary human coronary artery smooth muscle cells; actives raise or lower the signal.

Read-out in experiment [6]: Collagen III, COL3A1 (gene 1281)
Put plainly: BSK_hDFCGF_CollagenIII: BioMAP Diversity Plus: hDFCGF Assay for Collagen III Biomarker Activity (AID 2283056). The conditions noted are these: primary human foreskin fibroblasts; actives raise or lower the signal. In outline: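 Human foreskin fibroblast primary cultures sampled 24 h after dosing; Collagen III quantified by ELISA. Signal fitted bidirectionally against DMSO baseline.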

Read-out in experiment [7]: Epidermal growth factor receptor (EGFR), EGFR (gene 1956)
Briefly: BSK_hDFCGF_EGFR: BioMAP Diversity Plus: hDFCGF Assay for Epidermal growth factor receptor (EGFR) Biomarker Activity (AID 2283057). The conditions noted are these: primary human foreskin fibroblasts; actives raise or lower the signal. The procedure, abridged:
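Cell-based multiplexed assay in primary human foreskin fibroblasts. EGFR is read by ELISA 24 h after treatment and compared with DMSO controls.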

Read-out in experiment [8]: Interleukin-8 (IL8), CXCL8 (gene 3576)
Briefly: BSK_hDFCGF_IL8: BioMAP Diversity Plus: hDFCGF Assay for Interleukin-8 (IL8) Biomarker Activity (AID 2283058). The conditions noted are these: primary human foreskin fibroblasts; actives raise or lower the signal. The procedure, abridged: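 Primary human foreskin fibroblasts (hDFCGF system) dosed with chemical; IL-8 measured by ELISA 24 hours later. Bidirectional curve fitting relative to DMSO baseline; cytotoxicity tracked in parallel cultures by SRB total protein staining.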

The nature of experiment [9]: BSK_hDFCGF_Proliferation: Cell Proliferation Assessment in the BioMAP Diversity Plus: hDFCGF Assay (AID 2283059).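 Also: curves fitted for both rise and fall of signal versus DMSO baseline.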 The following applies: primary human foreskin fibroblasts. The procedure, abridged: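 Total protein read at 560 nm after 0.1% SRB staining of TCA-fixed human skin fibroblasts, […]. Activity is fitted in both directions relative to DMSO as baseline.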

Read-out in experiment [10]: Macrophage colony-stimulating factor (MCSF), CSF1 (gene 1435)
Briefly: BSK_hDFCGF_MCSF: BioMAP Diversity Plus: hDFCGF Assay for Macrophage colony-stimulating factor (MCSF) Biomarker Activity (AID 2283060). The conditions noted are these: primary human foreskin fibroblasts; actives raise or lower the signal. In outline:
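Human foreskin fibroblast primary cultures; M-CSF measured by ELISA 24 hours after chemical dosing. Bidirectional fitting relative to DMSO, with overt cytotoxicity tracked by parallel SRB total-protein staining (0.1% SRB, 10% TCA fixation, 560 nm).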

Experiment [11] in a line: BSK_hDFCGF_SRB: Viability Assessment in the BioMAP Diversity Plus: hDFCGF Assay (AID 2283061).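 Also: cells exposed to compound for 24 h before the read.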 The conditions noted are these: primary human foreskin fibroblasts. In outline: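 Human foreskin fibroblasts in 96-well plates were treated 24 h. Total protein was measured by 0.1% SRB staining after 10% TCA fixation, read at 560 nm. Data were fitted bidirectionally against DMSO.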

Read-out in experiment [12]: TIMP metallopeptidase inhibitor 1 (TIMP1), TIMP1 (gene 7076)
Briefly: BSK_hDFCGF_TIMP1: BioMAP Diversity Plus: hDFCGF Assay for TIMP metallopeptidase inhibitor 1 (TIMP1) Biomarker Activity (AID 2283062). The following applies: primary human foreskin fibroblasts; actives raise or lower the signal. In outline: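 Human foreskin fibroblast primary cultures dosed for 24 h; secreted/surface TIMP-1 quantified by ELISA. Bidirectional curve fitting against DMSO baseline; cytotoxicity tracked in parallel cultures by SRB total-protein staining.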

Read-out in experiment [13]: Monokine induced gamma interferon (MIG), CXCL9 (gene 4283)
Put plainly: BSK_hDFCGF_MIG: BioMAP Diversity Plus: hDFCGF Assay for Monokine induced gamma interferon (MIG) Biomarker Activity (AID 2283063). The conditions noted are these: primary human foreskin fibroblasts; actives raise or lower the signal. In outline: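 MIG/CXCL9 measured by ELISA 24 h after dosing primary human skin fibroblasts. Activity fitted in both directions against DMSO controls. Cytotoxicity was checked in parallel cultures by SRB staining read at 560 nm.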

Read-out in experiment [14]: Matrix Metallopeptidase 1 (MMP1), MMP1 (gene 4312)
Briefly: BSK_hDFCGF_MMP1: BioMAP Diversity Plus: hDFCGF Assay for Matrix Metallopeptidase 1 (MMP1) Biomarker Activity (AID 2283064). The following applies: primary human foreskin fibroblasts; actives raise or lower the signal. In outline: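 Human foreskin fibroblasts exposed to chemical for 24 h; MMP1 detected by ELISA, with DMSO as baseline for bidirectional fitting.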

Read-out in experiment [15]: Vascular cell adhesion molecule 1 (VCAM1), VCAM1 (gene 7412)
Briefly: BSK_hDFCGF_VCAM1: BioMAP Diversity Plus: hDFCGF Assay for Vascular cell adhesion molecule 1 (VCAM1) Biomarker Activity (AID 2283065).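 As to AC50: VCAM-1 protein level quantified by ELISA after 24 h chemical exposure.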 The following applies: primary human foreskin fibroblasts; actives raise or lower the signal. In outline: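 Human foreskin fibroblast primary cells dosed with chemical, VCAM-1 measured by ELISA at 24 h. Bidirectional curve fitting relative to DMSO as negative control/baseline.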

Read-out in experiment [16]: Plasminogen activator inhibitor-1 (PAI1), SERPINE1 (gene 5054)
Briefly: BSK_hDFCGF_PAI1: BioMAP Diversity Plus: hDFCGF Assay for Plasminogen activator inhibitor-1 (PAI1) Biomarker Activity (AID 2283066). The following applies: primary human foreskin fibroblasts; actives raise or lower the signal. The procedure, abridged: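 Human skin fibroblast cultures receive chemical for 24 h before PAI-1 is measured by ELISA; signal changes are fitted bidirectionally against DMSO-treated wells.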

Read-out in experiment [17]: Intercellular Adhesion Molecule 1 (ICAM1), ICAM1 (gene 3383)
Put plainly: BSK_KF3CT_ICAM1: BioMAP Diversity Plus: KF3CT Assay for Intercellular Adhesion Molecule 1 (ICAM1) Biomarker Activity (AID 2283067). The following applies: primary human keratinocytes with fibroblasts; actives raise or lower the signal. In outline: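 Human keratinocyte–foreskin fibroblast co-culture was treated for 24 h. Cell-surface ICAM-1 was quantified by ELISA, fitted bidirectionally relative to DMSO. Cytotoxicity was checked in parallel cultures by SRB total-protein staining.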

Read-out in experiment [18]: Interferon-gamma inducible Protein 10 (IP10), CXCL10 (gene 3627)
Briefly: BSK_KF3CT_IP10: BioMAP Diversity Plus: KF3CT Assay for Interferon-gamma inducible Protein 10 (IP10) Biomarker Activity (AID 2283068). The conditions noted are these: primary human keratinocytes with fibroblasts; actives raise or lower the signal. The procedure, abridged:
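Human keratinocyte plus foreskin fibroblast primary co-culture exposed to test chemical for 24 h; IP-10 measured by ELISA. Concentration-response fitted bidirectionally against DMSO control as baseline.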

A short description of experiment [19]: BSK_KF3CT_SRB: Viability Assessment in the BioMAP Diversity Plus: KF3CT Assay (AID 2283069).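 Also: read 24 h after compound addition; fitted for both signal gain and loss against DMSO baseline.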 The conditions noted are these: primary human keratinocytes with fibroblasts. In outline: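 Overt cytotoxicity is assessed as total protein by sulforhodamine B staining in parallel human skin co-cultures at 24 h after dosing. DMSO serves as negative control and baseline.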

Read-out in experiment [20]: Interleukin-1 alpha (IL1a), IL1A (gene 3552)
Put plainly: BSK_KF3CT_IL1a: BioMAP Diversity Plus: KF3CT Assay for Interleukin-1 alpha (IL1a) Biomarker Activity (AID 2283070). The conditions noted are these: primary human keratinocytes with fibroblasts; actives raise or lower the signal. The procedure, abridged: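 Readout is IL-1a level by ELISA, compared bidirectionally with DMSO as baseline. Cells: human keratinocytes co-cultured with foreskin fibroblasts, harvested 24 h post-dose.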

Calls of active or inactive are those of the source. The calls were made as follows: active = hit-call score of the fitted dose curve at least 0.9, where 1 is the maximum; inactive = score below 0.9.

Consider `OCCCCO`, for which the outcome in [1], in [2], in experiment [3], in experiment [4], in [5] and in experiment [6] was inactive. Also, the outcome in [7], in [8], in [9], in [10], in experiment [11] and in experiment [12] was inactive. Moreover, the result in [13], in experiment [14], in experiment [15], in experiment [16], in experiment [17] and in experiment [18] was inactive. Besides, the result in [19] and in [20] was inactive.
As for `CCC(C)(C#N)N=NC(C)(C#N)CC` (stereo not given), the result in [1], in experiment [2], in experiment [3], in experiment [4], in experiment [5] and in [6] was inactive. Further, the result in [7], in experiment [8], in [9], in [10], in experiment [11] and in experiment [12] was inactive. For the same molecule, the outcome in [13], in [14], in experiment [15], in experiment [17], in [18] and in [19] was inactive. The result in [20] was inactive. For the same molecule, the AC50 in experiment [16] was 0.016 µM (active).
With `Cc1cc(C)cc(C)c1`, the result in [1], in experiment [2], in experiment [3], in experiment [4], in [5] and in experiment [6] was inactive. Besides, the outcome in experiment [7], in [8], in [9], in experiment [10], in experiment [11] and in [12] was inactive. In addition, the outcome in experiment [13], in [14], in experiment [15], in experiment [16], in [17] and in experiment [18] was inactive. Besides, the outcome in experiment [19] and in [20] was inactive.
For the molecule `Cc1cc(Cl)ccc1N`, the outcome in experiment [1], in experiment [2], in experiment [3], in experiment [4], in [5] and in [6] was inactive. For the same molecule, the outcome in experiment [7], in experiment [8], in experiment [10], in [11], in experiment [12] and in experiment [13] was inactive. Moreover, the outcome in experiment [14], in experiment [15], in experiment [16], in experiment [17], in [18] and in experiment [19] was inactive. Further, the outcome in experiment [20] was inactive. In addition, the AC50 in [9] is 5.13 µM (active).
Turning to `Cc1ccccc1OP(=O)(Oc1ccccc1)Oc1ccccc1`, the outcome in experiment [1], in experiment [2], in experiment [4], in experiment [5], in experiment [7] and in [8] was inactive. Moreover, the outcome in [16], in experiment [17], in experiment [18] and in experiment [19] was inactive. Also, the AC50 in experiment [3] is 19 µM (active); in experiment [6], 2.84 µM (active); in experiment [9], 20 µM (active); in [10], 10.5 µM (active); in experiment [11], 29.2 µM (active); in experiment [12] it was 14.5 µM (active). In addition, the AC50 was 20 µM (active) in experiment [13], 27.4 µM (active) in experiment [14], 5.06 µM (active) in [15] and 20 µM (active) in [20].
`CCOP(=S)(OCC)SCS(=O)(=O)C(C)(C)C`: the outcome in experiment [1], in [2], in experiment [3], in experiment [4], in experiment [5] and in experiment [6] was inactive. The outcome in [7], in [8], in [9], in experiment [10], in experiment [11] and in experiment [12] was inactive. For the same molecule, the result in experiment [13], in experiment [14], in experiment [15], in experiment [16], in [17] and in [18] was inactive. In addition, the outcome in experiment [19] and in [20] was inactive.
In the case of `CCOC(=O)C(SP(=S)(OC)OC)c1ccccc1` (stereo not given), the AC50 is 20 µM (active) in [1]; 3.97 µM (active) in experiment [2]; 20 µM (active) in experiment [5]; 10.2 µM (active) in experiment [6]; 26.4 µM (active) in experiment [9]; 7.09 µM (active) in experiment [10]. The AC50 in experiment [15] is 20 µM (active). For the same molecule, the result in [3], in [4], in experiment [7], in experiment [8], in experiment [11] and in [12] was inactive. Besides, the outcome in experiment [13], in experiment [14], in experiment [16], in experiment [17], in [18] and in experiment [19] was inactive. Moreover, the outcome in [20] was inactive.

For orientation: AC50 means the concentration giving half of the maximal activity seen.
